Reference: PubChem BioAssay

Test: MRP1 drug-resistance reversers in H69AR cells – cell-based, doxorubicin co-treatment, pilot screen (AID 601)
Details: H69AR cells + 2 uM doxorubicin, CellTiter-Glo, 72 h; measured here: viability with 2 uM doxorubicin; at 10 µM; stronger effect = lower value

Row | Structure (SMILES) | viability
1 | COc1ccccc1NC(=O)CSc1nnc(-c2ccncc2)o1 | 91.2%
2 | CCOc1ccc2oc(-c3ccccc3)c(C(=O)N3CCN(CCO)CC3)c2c1 | 69.6%
3 | O=S(=O)(NCC1CCCO1)c1ccc(S(=O)(=O)N2CCc3ccccc3C2)cc1 (stereo not given) | 89.8%
4 | CCC(C(=O)Nc1ncccn1)(C(F)(F)F)C(F)(F)F | 94.6%
5 | O=C(Cc1ccc(Br)cc1)N1CCCCCC1 | 89.6%
6 | Cc1ccc2cc(C(c3nnnn3CC3CCCO3)N3CCc4ccccc4C3)c(=O)[nH]c2c1 (stereo not given) | 102%
7 | S=C(NCC1CCCO1)n1nnc2ccccc21 (stereo not given) | 74.1%
8 | CO/C([O-])=N/c1c[n+](-c2ccc(C)cc2)no1 | 91.3%
9 | CNc1ccc(C(O)(C(F)(F)F)C(F)(F)F)cc1C(O)(C(F)(F)F)C(F)(F)F | 84%
10 | COc1ccccc1-n1c(SCC(=O)Nc2ccc3c(c2)OCO3)nc2c(c1=O)SCC2 | 86.7%
11 | O=c1cc(C(F)F)oc2c1ccc1ccccc12 | 91.6%
12 | CCOc1cc(C2/C(=C(/O)c3ccc(OC(C)C)cc3)C(=O)C(=O)N2CCCOC)ccc1O (stereo not given) | 97.4%
13 | Cc1ccc(S(=O)(=O)Cn2nnnc2CN(Cc2ccco2)Cc2cccs2)cc1 | 75.9%
14 | Cc1c(NC(=O)c2ccc(COc3ccc4ccccc4c3)o2)c(=O)n(-c2ccccc2)n1C | 85.3%
15 | COc1ccc(Cc2nc(-c3ccc(Br)cc3)no2)cc1 | 101%
16 | CC(CCc1ccccc1)NC(=O)c1ccc(Br)o1 (stereo not given) | 84%
17 | O=C1CC(c2ccsc2)c2cc3c(cc2N1)OCCO3 (stereo not given) | 60.2%
18 | CCCN1C(=O)c2cc(C(=O)O)ccc2C1O (stereo not given) | 84.1%
19 | Cc1ccccc1-c1nc2ccccc2c(=O)n1C1CCS(=O)(=O)C1 (stereo not given) | 100%
20 | COC1CCCCC1NS(=O)(=O)c1ccccc1 (stereo not given) | 96.2%

Row | Structure (SMILES) | viability
21 | CCOC(=O)N1CCN(Cc2nc3c(c(=O)[nH]c(=O)n3C)n2Cc2cc(C)ccc2C)CC1 | 88.1%
22 | O=C(NCC1COc2ccccc2O1)c1ccc(NC(=O)c2ccco2)cc1 (stereo not given) | 92.4%
23 | COCCN(C(=O)CNC(=O)c1ccco1)C(C(=O)NC1CCCCC1)c1cccc(OC)c1 (stereo not given) | 89.6%
24 | Cc1sc2ncnc(SCC(=O)N3CCCC3)c2c1C | 83.3%
25 | CCC(C)(C)n1nnnc1C(c1ccc(OC)c(OC)c1)N1CCN(c2ccccc2)CC1 (stereo not given) | 78.9%
26 | OC(CN1CCCCC1)Cn1c(C(F)(F)F)nc2ccccc21 (stereo not given) | 86.4%
27 | O=C(CN(c1ccccc1)S(=O)(=O)c1ccccc1)N1CCN(Cc2ccc3c(c2)OCO3)CC1 | 91.8%
28 | COc1ccc(CC(=O)OCn2nnc3ccccc3c2=O)cc1 | 101%
29 | N#CC(C(=O)Nc1ccc(Cl)c(Cl)c1)=C1Nc2ccccc2N1 | 24.3%
30 | COc1ccc(C)cc1NC(=O)CN1CCN(S(=O)(=O)c2ccc(Cl)cc2)CC1 | 57.3%
31 | CCCCCn1c2nc3ccccc3nc2c2c(=O)n(CC(C)C)cnc21 | 91.3%
32 | CCn1ncc(C2=NOC(C(=O)Nc3ccc4c(c3)OCO4)C2)c1C (stereo not given) | 93.9%
33 | COc1ccc(CCNS(=O)(=O)c2ccc3c(c2)CCN3C(=O)CCC(=O)O)cc1OC | 89.8%
34 | O=C(CS(=O)(=O)c1cn(Cc2ccc(Cl)cc2)c2ccccc12)N1CCOCC1 | 88.6%
35 | CCCS(=O)(=O)C(=C1Nc2ccccc2N1)S(=O)(=O)CCC | 89.8%
36 | CCn1c(CCC(=O)Nc2nc3c(s2)CCCC3)nc2cc(S(=O)(=O)N(C)C)ccc21 | 66.7%
37 | Cc1nn(-c2ccccc2)c2c1C(O)n1c(nc3ccccc31)S2 (stereo not given) | 34.4%
38 | CCSc1nc2ccccc2n1CCC(=O)O | 93.4%
39 | COc1cccc(CN=CC2=C(O)CC(C)(C)CC2=O)c1OC | 101%
40 | CCOC(=O)NC(=O)CSc1nnnn1-c1ccc(Cl)cc1 | 85.7%
